# Test system: P. falciparum NF54-pfs16-GFP late (IV-V) stage gametocytes
# Assay: relative % inhibition of viable gametocyte number; higher = more gametocytocidal
# Settings: 5 µM; stage: late (IV-V) gametocyte; incubation 72 h
# Method in brief: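 Early-stage (I/IIa, day 2) or late-stage (day 8) NF54 pfs16-GFP gametocytes were isolated by magnet and plated in 384-well poly-D-lysine imaging plates at 10% parasitaemia and 0.1% haematocrit, with compound in duplicate at 5 or 0.5 µM. After 72 h at 37°C under 5% CO2 and 5% O2, MitoTracker Red was added overnight. Confocal imaging scored elongated GFP objects whose MitoTracker signal passed a cut-off as viable gametocytes. Relative inhibition was normalised against vehicle and positive-control wells on the same plate.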
row,Compound,relative % inhibition
1,Cc1sc(NC(=O)c2ccccc2)c(C(c2cccs2)N2CCN(c3ccccc3)CC2)c1C (stereo not drawn),77%
2,CCc1ccc(Nc2cc(C)nc3nc(C)nn23)cc1,16.9%
3,CCOc1cc2c(cc1OCC)C(c1cc(Cl)c(O)c(OCC)c1)NCC2 (stereo not drawn),18.2%
4,O=C(NC1CCN(Cc2ccccc2)CC1)c1cc2nc(-c3ccc(Cl)s3)cc(C(F)(F)F)n2n1,25%
5,CCCCNCC(O)(c1ccc(Cl)cc1)c1ccc(Cl)cc1,44%
6,Cc1cc(Nc2ccc3ccccc3c2)n2ncnc2n1,8.91%
7,Cc1ccc(CSCc2ccc(C(=O)NC3CC3)o2)cc1,43.1%
8,FC(F)(F)c1ccc(Nc2nnnc3ccccc23)cc1,7.26%
9,COc1ccc(C(=O)Nc2ccc(Cl)cc2C(=O)Nc2ccncc2)cc1,3.3%
10,CCCc1c(C)nc2ccc(Br)cc2c1O,59.8%
11,CCCCCC(=O)N1c2ccccc2N=C2CC(c3ccc(OC)c(OC)c3)CC(O)=C2C1c1ccc(C(F)(F)F)cc1 (stereo not drawn),60.6%
12,Cc1ccc(F)cc1NC(=O)c1cc(Cl)ccc1Nc1ccccc1,46.8%
13,Cc1ccc(Nc2nc(-c3ccccn3)cs2)cc1,98.4%

# — the supplement of paper PMC3842684
